Here are results for 60 molecules from the supplement of paper PMC13380429.

In assay [1] the test system is Vero E6 infected with SARS-CoV-2. Description: morphology score (similarity to uninfected cells); higher = more like uninfected cells. The settings on record: 24 h.
The test system is the same in assay [2]. The experiment in a line: SARS-CoV-2 infection rate relative to infected DMSO; higher = more infection, active = 60 or less. The settings on record: 24 h.

The molecule `O=C1CCC2CCC(=O)N12` [rolziracetam] (10 µM) gave a morphology score in assay [1] of -0.0425. Moreover, the SARS-CoV-2 infection rate in assay [2] was 106% (inactive).
For `NC(=O)c1ccc(F)c2c1C[C@@H](N(C1CCC1)C1CCC1)CO2` [robalzotan] (10 µM) the same measures were 0.00904 and 100% (inactive).
For `COc1cc(O)c2c(c1)C(=O)c1cc(C)cc(O)c1C2=O` [rheochrysidin] (10 µM) the same measures were 0.119 and 109% (inactive).
In assay [1], `O=C(O)CCCc1c[nH]c2ccccc12` [3-indolebutyric-acid] (10 µM) came in with a morphology score of 0.123. In assay [2], the SARS-CoV-2 infection rate is 114% (inactive).
Turning to `CCCc1nn(C)c2c(=O)[nH]c(-c3cc(S(=O)(=O)N4CCN(C)CC4)ccc3OCC)nc12` [sildenafil] (10 µM), in assay [1], the morphology score stood at 0.056. Moreover, in assay [2], the SARS-CoV-2 infection rate was 109% (inactive).
`CO[C@H]1CC[C@H](N2C(=O)CNc3ncc(-c4ccc(C(C)(C)O)nc4)nc32)CC1` (0.833333 µM) returned a morphology score in assay [1] of 0.21. Besides, the SARS-CoV-2 infection rate in assay [2] was 82.5% (inactive).
In the case of `CNCC[C@H](Oc1cccc2ccccc12)c1cccs1` [duloxetine] (10 µM), the morphology score in assay [1] was determined as 0.747. In addition, the SARS-CoV-2 infection rate in assay [2] was 47% (active).
In turn, `O=C(O)C1=CCCN(CCOC(c2ccc(C(F)(F)F)cc2)c2ccc(C(F)(F)F)cc2)C1` (10 µM) had a morphology score in assay [1] of 0.0171. In assay [2], the SARS-CoV-2 infection rate was 103% (inactive).
As to `C=CCNc1c(O)cc2c(O)c1C[C@@H](C)C[C@H](OC)[C@H](O)[C@@H](C)/C=C(\C)[C@H](OC(N)=O)[C@@H](OC)/C=C\C=C(/C)C(=O)N2` [retaspimycin] (10 µM), the morphology score in assay [1] was -0.0349. Moreover, the SARS-CoV-2 infection rate in assay [2] was 108% (inactive).
For `O=C1c2c(O)cc(O)cc2O[C@H](c2cc(O)c(O)c(O)c2)[C@H]1O` [dihydromyricetin] (10 µM) the same measures were -0.0984 and 108% (inactive).
For the molecule `O=C(O)c1cc(O)c(O)c(O)c1` [gallic-acid] (10 µM), the morphology score in assay [1] is -0.19. Besides, the SARS-CoV-2 infection rate in assay [2] is 110% (inactive).
Regarding `O=C(O)c1ccc(/C=C2\SC(=S)N(c3cccc(C(F)(F)F)c3)C2=O)cc1` (10 µM), in assay [1], the morphology score was 0.125. Also, the SARS-CoV-2 infection rate in assay [2] was 108% (inactive).
For `Cc1c(N2C(=O)[C@@H]3[C@H](O)CCN3C2=O)ccc(C#N)c1Cl` (10 µM) the same measures were 0.189 and 91.5% (inactive).
Regarding `O=C(O)[C@H](Cc1ccc(Nc2nccc3ccncc23)cc1)NC1=C(Br)C(=O)C12CCCCC2` (10 µM), the morphology score in assay [1] came to 0.0401. Besides, in assay [2], the SARS-CoV-2 infection rate is 98% (inactive).
For `Cc1cc(OCCN2CCOCC2)nn1-c1ccc2ccccc2c1` (10 µM) the same measures were 0.0539 and 99.5% (inactive).
In the same order, the values of `O=S(=O)(c1cccc2cnccc12)N1CCCNCC1` [fasudil] (10 µM) are 0.474 and 100% (inactive).
`CCN1/C(=C/C(C)=O)Sc2ccc(OC)cc21` (10 µM) came in with a morphology score in assay [1] of -0.0524. Also, in assay [2], the SARS-CoV-2 infection rate was 108% (inactive).
For `CC(C)C[C@@H]1NC(=O)[C@@H](C(C)C)NC(=O)[C@@H]2CCCN2C(=O)[C@@H](CC(=O)O)NC(=O)[C@@H](Cc2c[nH]c3ccccc23)NC1=O` (10 µM) the same measures were 0.163 and 103% (inactive).
Molecule `Cc1cc(-c2cc(OC(=O)c3ccccc3)ccc2Cl)cc2nnc(Nc3ccc(OCCN4CCCC4)cc3)nc12` (10 µM) registered a morphology score in assay [1] of -0.0439. Further, in assay [2], the SARS-CoV-2 infection rate was 114% (inactive).
In assay [1], `CC(=O)N[C@@H](CC(=O)O)C(=O)N[C@@H](CCC(=O)O)C(=O)O` [spaglumic-acid] (10 µM) returned a morphology score of 0.121. Further, the SARS-CoV-2 infection rate in assay [2] was 88.5% (inactive).
In turn, `FC(F)(F)c1cccc(-c2noc(-c3cc(-c4ccccc4)c(C(F)(F)F)s3)n2)c1` (10 µM) yielded a morphology score in assay [1] of -0.0447. Further, the SARS-CoV-2 infection rate in assay [2] is 114% (inactive).
In the same order, the values of `CC1(N)CCN(c2cnc(-c3cccc(Cl)c3Cl)c(N)n2)CC1` (0.833333 µM) are 0.0281 and 112% (inactive).
In turn, `CC(C)(C)Nc1nc(Nc2ccc(C(N)=O)cc2)cc(N)c1C#N` (0.833333 µM) had a morphology score in assay [1] of 0.029. Further, in assay [2], the SARS-CoV-2 infection rate was 106% (inactive).
For `CN(C(=O)/C=C/c1ccoc1)[C@@H]1CC[C@@]2(O)[C@H]3Cc4ccc(O)c5c4[C@@]2(CCN3CC2CC2)[C@H]1O5` [nalfurafine] (10 µM) the same measures were -0.0681 and 108% (inactive).
`COc1cc(C(=S)N2CCOCC2)cc(OC)c1OC` [sulmetozine] (10 µM) yielded a morphology score in assay [1] of 0.0452. For the same molecule, in assay [2], the SARS-CoV-2 infection rate was 106% (inactive).
For `Cc1cc(C(=O)NOCCO)c(Nc2ccc(I)cc2F)n(C)c1=O` (10 µM), the morphology score in assay [1] is -0.0952. The SARS-CoV-2 infection rate in assay [2] is 107% (inactive).
In the same order, the values of `O=c1c(-c2ccc(O)cc2)coc2cc(O)cc(O)c12` [genistein] (10 µM) are -0.211 and 119% (inactive).
`CCCCCCCCCCC(O)C1C=CC2C(=O)N(c3ccccc3)C(=O)C2N1Nc1ccc([N+](=O)[O-])cc1` (stereo not given) (10 µM) displayed a morphology score in assay [1] of 0.496. In addition, in assay [2], the SARS-CoV-2 infection rate was 69.5% (inactive).
In the same order, the values of `CCOc1ccccc1OC(c1ccccc1)C1CNCCO1` (stereo not given) [reboxetine] (10 µM) are -0.0871 and 113% (inactive).
In turn, `CCC1(CC)C(=O)C=CNC1=O` [pyrithyldione] (10 µM) had a morphology score in assay [1] of -0.0471. Also, the SARS-CoV-2 infection rate in assay [2] is 107% (inactive).
`CN1CCc2cc(Cl)c(O)cc2[C@@H](c2ccccc2)C1` (10 µM): in assay [1], the morphology score stood at 0.0172. For the same molecule, the SARS-CoV-2 infection rate in assay [2] is 108% (inactive).
In assay [1], `COc1ccc2c(c1OC)C(=O)O[C@@H]2[C@H]1c2c(cc3c(c2OC)OCO3)CCN1C` [noscapine] (10 µM) showed a morphology score of -0.105. For the same molecule, in assay [2], the SARS-CoV-2 infection rate is 104% (inactive).
In the same order, the values of `CCN(CC)Cc1ccc2cc(COC(=O)Nc3ccc(C(=O)NO)cc3)ccc2c1` [givinostat] (10 µM) are -0.215 and 112% (inactive).
In the same order, the values of `CC(C)(Oc1ccc(Cl)cc1)C(=O)O` [clofibric-acid] (10 µM) are -0.0106 and 98.5% (inactive).
`O=C(N/N=C/c1ccc(O)c(O)c1)c1cc2ccccc2cc1O` [dynasore] (10 µM): the morphology score in assay [1] was -0.107. Moreover, in assay [2], the SARS-CoV-2 infection rate was 108% (inactive).
In the same order, the values of `CCCN(CCC)CCc1ccc(OC)c(OCCc2ccccc2)c1` (10 µM) are 0.353 and 86.5% (inactive).
For `COc1ccc(S(=O)(=O)Nc2cccnc2Nc2ccc(O)cc2)cc1` (10 µM) the same measures were -0.213 and 106% (inactive).
Molecule `CCCc1nc(C)c2c(=O)nc(-c3cc(S(=O)(=O)N4CCN(CC)CC4)ccc3OCC)[nH]n12` [vardenafil] (10 µM) gave a morphology score in assay [1] of 0.227. The SARS-CoV-2 infection rate in assay [2] was 97.5% (inactive).
For `CCCCCCCC/C=C\CCCCCCCC(=O)N[C@@H](CO)Cc1ccc(O)cc1` (10 µM), the morphology score in assay [1] is 0.123. In assay [2], the SARS-CoV-2 infection rate was 104% (inactive).
In assay [1], `CCCCCCCC/C=C/C(=O)O` [trans-2-undecenoic-acid] (10 µM) registered a morphology score of 0.204. The SARS-CoV-2 infection rate in assay [2] is 112% (inactive).
Turning to `COc1cc2cc(c1Cl)N(C)C(=O)C[C@H](OC(=O)C(C)C)[C@]1(C)O[C@@H]1[C@H](C)[C@@H]1C[C@@](O)(NC(=O)O1)[C@H](OC)/C=C/C=C(\C)C2` [ansamitocin-p-3] (0.833333 µM), the morphology score in assay [1] was -0.108. Also, in assay [2], the SARS-CoV-2 infection rate was 114% (inactive).
In assay [1], `COc1cn(-c2ccc(-n3cccn3)cc2F)nc(-c2ccnn2-c2ccccc2)c1=O` (10 µM) showed a morphology score of 0.0337. Also, the SARS-CoV-2 infection rate in assay [2] is 112% (inactive).
In the same order, the values of `CCOC(N)=O` [urethane] (10 µM) are -0.0716 and 106% (inactive).
For `COC(=O)C1=C(C)NC(C)=C(C(=O)OCCN(C)Cc2ccccc2)C1c1cccc([N+](=O)[O-])c1` (stereo not given) [nicardipine] (10 µM) the same measures were 0.0181 and 103% (inactive).
For `CSC[C@H](N)C(=O)O` [S-methylcysteine] (10 µM) the same measures were 0.000717 and 102% (inactive).
`CN(C)CCOc1cc(-c2cn[nH]c2)ccc1NC(=O)C1COc2ccccc2O1` (stereo not given) (0.833333 µM): the morphology score in assay [1] worked out at 0.294. Besides, in assay [2], the SARS-CoV-2 infection rate was 76.5% (inactive).
In the same order, the values of `CCCCCOc1ccc(-c2cc(-c3ccc(C(=O)N[C@H]4C[C@@H](O)[C@@H](O)NC(=O)[C@@H]5[C@@H](O)[C@@H](C)CN5C(=O)[C@H]([C@H](O)CC(N)=O)NC(=O)[C@H]([C@H](O)[C@@H](O)c5ccc(O)c(OS(=O)(=O)O)c5)NC(=O)[C@@H]5C[C@@H](O)CN5C(=O)[C@H]([C@@H](C)O)NC4=O)cc3)no2)cc1` [micafungin] (10 µM) are 0.0545 and 94.5% (inactive).
`CN(C)Cc1cccc(N=C(c2ccccc2)c2c(O)[nH]c3cc(C(=O)N(C)C)ccc23)c1` (10 µM) yielded a morphology score in assay [1] of -0.271. In assay [2], the SARS-CoV-2 infection rate was 112% (inactive).
For `CCCNC(=O)Nc1ccc(Oc2ncnc3cc(OC)c(OC)cc23)cc1Cl` (10 µM) the same measures were -0.0266 and 108% (inactive).
In the same order, the values of `COc1cc(COc2cc(N)c(Cl)cc2C(=O)CCC2CCN(CCNS(C)(=O)=O)CC2)cc(OC)c1` (0.833333 µM) are 0.265 and 102% (inactive).
With `O=C(C[S+]([O-])C(c1ccccc1)c1ccccc1)NO` (stereo not given) [adrafinil] (10 µM), the morphology score in assay [1] was 0.2. For the same molecule, the SARS-CoV-2 infection rate in assay [2] was 100% (inactive).
Turning to `CCOC(=O)CCC(=O)O[C@H]1[C@H](O[C@@H]2[C@@H](C)[C@H](O[C@H]3C[C@@](C)(OC)[C@@H](O)[C@H](C)O3)[C@@H](C)C(=O)O[C@H](CC)[C@@](C)(O)[C@H](O)[C@@H](C)C(=O)[C@H](C)C[C@@]2(C)O)O[C@H](C)C[C@@H]1N(C)C` [erythromycin-ethylsuccinate] (10 µM), the morphology score in assay [1] was -0.215. Also, in assay [2], the SARS-CoV-2 infection rate is 118% (inactive).
For `O=C[C@H](O)[C@@H](O)[C@H](O)CO` [xylose] (10 µM) the same measures were -0.0367 and 108% (inactive).
In the same order, the values of `O=C(Nc1ccccc1C(=O)NC1CCCCNC1=O)c1cc2ccccc2s1` (stereo not given) (10 µM) are 0.0242 and 99.5% (inactive).
In the same order, the values of `C[C@H](C[C@H](N)C(=O)O)C(=O)O` (10 µM) are 0.0497 and 108% (inactive).
As to `COC(F)(F)C(Cl)Cl` [methoxyflurane] (10 µM), the morphology score in assay [1] is 0.106. Besides, the SARS-CoV-2 infection rate in assay [2] was 100% (inactive).
In the same order, the values of `CCNC(=O)Nc1ccc(-c2nc3c(c(N4CCOC[C@@H]4C)n2)CCN(C2COC2)C3)cc1` (0.833333 µM) are 0.13 and 103% (inactive).
For `CC(C)CC(N)=O` [isovaleramide] (10 µM) the same measures were 0.0817 and 104% (inactive).
In the same order, the values of `CC(C)(C)c1ccc(-c2nc3c(N4CCN(Cc5ccc6nccnc6c5)CC4)cccc3[nH]2)cc1` (0.833333 µM) are 0.0532 and 102% (inactive).
In the case of `CCCCCCCC/C=C\CCCCCCCC(=O)NCc1ccc(O)c(OC)c1` [olvanil] (10 µM), the morphology score in assay [1] worked out at 0.22. The SARS-CoV-2 infection rate in assay [2] is 96% (inactive).
